The record followed here is PubChem BioAssay (NCATS).

What all share (experiment): qHTS profiling for inhibitors of Plasmodium falciparum proliferation (AID 504749); further: nearly all actives have a fitted effect of over 60% in size
Settings in all cases: P. falciparum in erythrocytes, SYBR Green DNA, 72 h; series mostly up to 28.7 µM
Background: qHTS replaces the single test concentration by a dilution series.

Experiment [1] has as its system CP305. An outline of the steps: (§1)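 In a 72 h erythrocytic culture (37 C, humidified, 5% CO2) at 2.5% hematocrit and 0.3% starting parasitemia, compounds were tested; SYBR Green I in detergent lysis buffer stained parasite DNA overnight.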
Experiment [2] relates to CP315. An outline of the steps:
as §1

Experiment [3] has as its system CP325. An outline of the steps:
as §1

For experiment [4], the system named is CP329. In short, it runs like this:
as §1

Experiment [5] deals with CP335. An outline of the steps: as §1
Experiment [6] deals with DFO2036. An outline of the steps:
as §1

The test system of experiment [7] is DIV14. In short, it runs like this:
as §1

For experiment [8], the system named is DIV17. In short, it runs like this: as §1
Experiment [9] has as its system DIV30. In short, it runs like this:
as §1

In experiment [10] the test system is Dd2. An outline of the steps:
as §1

Experiment [11] concerns ECU. An outline of the steps:
as §1

Experiment [12] deals with FAB9. An outline of the steps:
as §1

The subject of experiment [13] is GB4. In short, it runs like this: as §1
In experiment [14] the test system is HB3. An outline of the steps:
as §1

The subject of experiment [15] is ICS. An outline of the steps:
as §1

Experiment [16] deals with JCK. In short, it runs like this:
as §1

For experiment [17], the system named is N140. An outline of the steps: as §1
In experiment [18] the test system is P93_24. In short, it runs like this:
as §1

The subject of experiment [19] is P94_40. In short, it runs like this:
as §1

Experiment [20] concerns PAD. In short, it runs like this: as §1

Records with an inconclusive call do not appear. Active and inactive are the calls of the source. The call rests on the fitted dose curve; in most records, active means well fitted inhibition curve with a large enough effect; inconclusive means small, poorly fitted or top-dose-only effect; inactive means flat fitted curve, though single readings scatter.
Potency means the concentration at half of the fitted maximal effect.

Regarding `CCOC(=S)SSC(=S)OCC`, the Potency result in experiment [1], in experiment [2], in experiment [3], in [4], in experiment [5] and in experiment [6] was “inactive” in each case. Also, the Potency result in experiment [7], in experiment [8], in experiment [9], in experiment [10], in experiment [11] and in experiment [12] was “inactive” in each case. Moreover, the Potency result in [13], in experiment [14], in experiment [15], in experiment [16], in [17] and in experiment [18] was “inactive” each time. The Potency entry in experiment [19] and in experiment [20] was “inactive” each time.

With `C[C@@](Cc1ccc(O)c(O)c1)(NN)C(=O)O`, the Potency entry in [1], in [2], in experiment [3], in experiment [4], in experiment [5] and in [6] was “inactive” throughout. Moreover, the Potency entry in experiment [7], in [8], in experiment [9], in [10], in [11] and in experiment [12] was “inactive” in each case. Further, the Potency entry in [13], in experiment [14], in [16], in experiment [17], in experiment [18] and in [20] was “inactive” throughout.

In the case of `CNC(=O)C[C@@H](N)C(=O)N[C@@H](C(=O)N[C@@H]1C(=O)N2[C@@H]1SC(C)(C)[C@@H]2C(=O)O)c1ccc(O)cc1`, the Potency result in [1], in [2], in experiment [3], in [4], in experiment [5] and in experiment [6] was “inactive” throughout. Besides, the Potency result in experiment [7], in experiment [8], in experiment [9], in experiment [10], in experiment [11] and in experiment [12] was “inactive” each time. Also, the Potency entry in [13], in experiment [14], in experiment [15], in experiment [16], in experiment [17] and in experiment [18] was “inactive” throughout. In addition, the Potency result in experiment [19] and in experiment [20] was “inactive” throughout.

With `O=P(O)(O)CP(=O)(O)O`, the Potency result in experiment [1], in experiment [2], in experiment [3], in experiment [4], in [5] and in experiment [6] was “inactive” in each case. Also, the Potency result in [7], in [8], in experiment [9], in experiment [10], in experiment [11] and in [12] was “inactive” in each case. Moreover, the Potency entry in experiment [13], in experiment [14], in experiment [15], in experiment [16], in experiment [17] and in experiment [18] was “inactive” each time. Also, in [20], the Potency result was “inactive”.

On to `C[C@H](CCCC(C)(C)O)[C@H]1CC[C@H]2[C@@H]3CC=C4C[C@@H](O)CC[C@]4(C)[C@H]3CC[C@]12C`, for which the Potency entry in [1], in [2], in experiment [3], in [4], in [5] and in experiment [6] was “inactive” each time. Besides, the Potency result in experiment [7], in [8], in experiment [9], in experiment [11], in experiment [12] and in experiment [13] was “inactive” in each case. Further, the Potency result in experiment [16], in experiment [17], in experiment [18] and in experiment [20] was “inactive” throughout. In addition, the values for the Potency in experiment [10] and in [15] were 15.8 µM (active) and 12.6 µM (active), respectively.

Consider `CN1C(C(=O)Nc2ccccn2)C(=O)c2sc(Cl)cc2S1(=O)=O` (stereo unspecified), for which the Potency entry in experiment [1], in experiment [2], in experiment [3], in experiment [4], in experiment [5] and in experiment [6] was “inactive” throughout. Moreover, the Potency entry in [7], in experiment [8], in experiment [9], in experiment [10], in [11] and in experiment [12] was “inactive” throughout. Also, the Potency entry in experiment [13], in experiment [14], in experiment [16], in experiment [17], in experiment [18] and in experiment [19] was “inactive” in each case. The Potency entry in [20] was “inactive”.

With `OCCCNc1ccccc1`, the Potency result in [1], in experiment [2], in experiment [3], in [4], in experiment [5] and in [6] was “inactive” throughout. The Potency entry in [7], in experiment [8], in experiment [9], in experiment [10], in experiment [11] and in [12] was “inactive” in each case. Besides, the Potency result in experiment [13], in [14], in [15], in experiment [16], in experiment [17] and in [18] was “inactive” in each case. Also, the Potency result in experiment [19] and in [20] was “inactive” each time.

Regarding `COC(=O)c1ccccc1O`, the Potency entry in [1], in experiment [2], in [3], in experiment [4], in experiment [5] and in experiment [6] was “inactive” each time. For the same compound, the Potency entry in experiment [7], in [8], in [9], in experiment [10], in experiment [11] and in experiment [12] was “inactive” throughout. Besides, the Potency result in [13], in experiment [14], in experiment [15], in [16], in [17] and in experiment [18] was “inactive” each time. Further, the Potency result in experiment [19] and in [20] was “inactive” throughout.

As to `COc1ccc(-c2noc(CC(=O)O)c2-c2ccc(OC)cc2)cc1`, the Potency entry in experiment [1], in [2], in experiment [3], in [4], in experiment [5] and in experiment [6] was “inactive” in each case. Also, the Potency result in experiment [7], in experiment [8], in [9], in experiment [10], in [11] and in experiment [12] was “inactive” each time. The Potency result in experiment [14], in experiment [15], in experiment [16], in [17], in experiment [18] and in [19] was “inactive” throughout. In addition, the Potency entry in [20] was “inactive”.

In the case of `CC1=CC(=C(c2ccc(N)cc2)c2ccc(N)cc2)C=CC1=N`, the Potency is 4.26 µM (active) in experiment [1]; 4.78 µM (active) in experiment [2]; 6.01 µM (active) in [3]; 4.78 µM (active) in experiment [4]; 2.13 µM (active) in [5]; 2.82 µM (active) in [6]. In addition, the Potency is 1.07 µM (active) in experiment [7]; 1.35 µM (active) in [8]; 5.36 µM (active) in [9]; 2.82 µM (active) in experiment [10]; 2.24 µM (active) in [11]; 11.2 µM (active) in experiment [12]. For the same compound, the Potency in experiment [13] was 0.536 µM (active); in experiment [14], 8.91 µM (active); in [15], 1.26 µM (active); in experiment [17] it was 2.24 µM (active); in experiment [18], 2.51 µM (active); in [19], 1.41 µM (active). Besides, the Potency in [20] is 2.51 µM (active).

`S=C1SCN(Cc2ccccc2)CN1Cc1ccccc1`: the Potency result in [1], in [2], in [3], in [4], in [5] and in experiment [6] was “inactive” each time. Besides, the Potency result in [7], in experiment [8], in experiment [9], in experiment [10], in experiment [11] and in experiment [12] was “inactive” throughout. Moreover, the Potency entry in experiment [13], in [14], in experiment [15], in experiment [16], in [17] and in [19] was “inactive” each time. The Potency result in experiment [20] is “inactive”.

For the compound `O=C(O)CCC/C=C\C[C@@H]1[C@@H](/C=C/[C@@H](O)COc2cccc(C(F)(F)F)c2)[C@H](O)C[C@@H]1O`, the Potency entry in [1], in experiment [2], in experiment [3], in experiment [4], in experiment [5] and in experiment [6] was “inactive” in each case. Besides, the Potency result in [7], in [8], in experiment [9], in experiment [10], in experiment [11] and in experiment [12] was “inactive” in each case. The Potency result in [13], in experiment [14], in experiment [16], in experiment [18] and in [20] was “inactive” throughout.

Take `CC(=O)N=c1sc(S(N)(=O)=O)nn1C`: the Potency entry in [1], in experiment [2], in experiment [3], in experiment [4], in experiment [5] and in experiment [6] was “inactive” each time. The Potency result in experiment [7], in [8], in experiment [9], in experiment [10], in experiment [11] and in experiment [12] was “inactive” in each case. Besides, the Potency entry in experiment [13], in experiment [14], in experiment [15], in experiment [16], in experiment [17] and in [20] was “inactive” each time.
